# Experimental data from the supplement of paper PMC12636033.
# ± gives the standard deviation of the averaged measurements. Over roughly 33,000 sequences, “E-score (rank enrichment, -0.5 to 0.5)” has its median near -0.0043; the highest 2% begin near 0.24. The full list was thinned out, with the highest values kept by preference.
# System: 2Sp-muMax20 (muMax20 with two 2,6-bis(methyl)pyridine Cys staples)
# Assay: PBM 8-mer E-score (E-score (rank enrichment, -0.5 to 0.5)); higher = stronger preferential binding
# Experimental: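 Protein binding microarray (universal PBM chip covering all 10-mers in fixed probe flanks) with chemically synthesized human Max(13-93) bHLH-LZ analogs (not full-length Max) bearing noncanonical residues (hArg, Tha, Aib, Nle at 65) and aromatic Cys staples. Read-out per 8-mer (and its reverse complement): E-score (rank-based enrichment, -0.5 to 0.5) and Z-score of median probe intensity.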
row,Sequence,PBM 8-mer E-score
1,ACTGAACT,0.049 ± 0.03
2,CTCTTCCA,-0.0254 ± 0.029
3,ACACACAA,0.0759 ± 0.063
4,CATGTACC,-0.115 ± 0.026
5,GACGTGGA,0.055 ± 0.0074
6,ATCCCCAG,0.0388 ± 0.058
7,TAGCCCCA,0.324 ± 0.022
8,ATAATATA,0.194 ± 0.04
9,ATAGACTC,0.154 ± 0.021
10,AGCATTAT,0.266 ± 0.05
11,ACCCCGCT,-0.0295 ± 0.018
12,GACCCTTA,-0.0689 ± 0.0029
13,AGATAGCA,0.137 ± 0.011
14,AACCCGCC,0.128 ± 0.019
15,ATACAAGA,0.0902 ± 0.1
16,TCGTCCCA,0.114 ± 0.012
17,AAAGCTGA,0.285 ± 0.0073
18,GCTTATTA,0.172 ± 0.037
19,CCATGTTA,0.155 ± 0.054
20,AAAAAACT,0.0474 ± 0.0053
21,CTACTTTA,0.0402 ± 0.06
22,ATACAGTA,0.259 ± 0.013
23,CGTGACCA,0.1 ± 0.098
24,CTTTTGTA,0.0481 ± 0.15
25,CAATATGG,0.244 ± 0.044

row,Sequence,PBM 8-mer E-score
1,AAACTTGC,0.267 ± 0.039
2,AATATAGC,0.168 ± 0.047
3,CCACATGG,0.161 ± 0.014
4,TATTAATA,0.274 ± 0.1
5,CCGGGAAA,-0.0853 ± 0.032
6,ATATGAAA,0.219 ± 0.031
7,CATGGCTC,0.0571 ± 0.018
8,CTTGCTAA,-0.0836 ± 0.038
9,CAACTCGA,-0.0837 ± 0.0059
10,AACATGTA,0.2242 ± 0.0011
11,CACGATCG,-0.0926 ± 0.084
12,TACTTCAA,0.243 ± 0.013
13,AAGCTTAT,0.25 ± 0.032
14,ATTACCCG,-0.0469 ± 0.081
15,AGCATGTG,0.223 ± 0.016
16,CTGCTCGC,-0.104 ± 0.0046
17,ATATGGAG,0.127 ± 0.014
18,AGATTATG,-0.00069 ± 0.061
19,ATATTAAA,0.2641 ± 0.001
20,AGTATAAC,0.0726 ± 0.034
21,ATGGTCCG,-0.11 ± 0.052
22,ACTATATC,0.302 ± 0.055
23,AGATACCG,-0.166 ± 0.039
24,AGTAACAA,0.113 ± 0.089
25,ATAGCCGA,-0.00055 ± 0.0078

row,Sequence,PBM 8-mer E-score
1,GAAATTTC,0.114 ± 0.052
2,CACCATTA,-0.0267 ± 0.11
3,AGACCGCG,0.0661 ± 0.0043
4,GTCTCGTA,-0.016 ± 0.023
5,GCATGCGC,0.164 ± 0.06
6,CGAGGAAC,-0.084 ± 0.029
7,AAAATGGG,-0.206 ± 0.0038
8,TAATATAA,0.242 ± 0.035
9,ATATTTTA,0.245 ± 0.02
10,CGCCAGCA,-0.199 ± 0.1
11,AATGTATA,0.269 ± 0.048
12,AATTGCCG,-0.00487 ± 0.03
13,CATGTATA,0.165 ± 0.0069
14,ATGCGTCG,-0.0304 ± 0.0076
15,GTGCGCAA,-0.0392 ± 0.038
16,AGCACATA,0.0303 ± 0.1
17,ACGGAGTC,-0.0911 ± 0.056
18,ACGTGCCC,0.1949 ± 0.0017
19,CGCCCACG,-0.0323 ± 0.074
20,CGTGTGTA,0.239 ± 0.011
21,ATACGCAA,0.308 ± 0.062
22,GTATATGA,0.0252 ± 0.077
23,AGGTTTAC,-0.222 ± 0.071
24,CATAACTA,0.0886 ± 0.054
25,ACGCTTTC,-0.00481 ± 0.013

row,Sequence,PBM 8-mer E-score
1,CACCGCGG,-0.121 ± 0.021
2,GTAGCTTA,0.179 ± 0.047
3,CATATAAG,0.168 ± 0.061
4,ACATAGCA,0.236 ± 0.05
5,CAATATTA,0.19 ± 0.058
6,GCATGCGA,0.3 ± 0.012
7,AAGCTTAC,0.084 ± 0.0037
8,AAAATGAA,0.135 ± 0.0098
9,CGTGATCA,0.245 ± 0.036
10,ACAAGAGA,-0.031 ± 0.039
11,ACGAACTA,-0.0202 ± 0.1
12,ACGTCAGT,-0.191 ± 0.0086
13,ATTAGAAG,0.138 ± 0.075
14,AACAAGTT,0.0512 ± 0.042
15,GTTAACTA,0.2576 ± 0.002
16,CCCCACAA,0.245 ± 0.013
17,TAACGACA,0.087 ± 0.0014
18,CCACGCGG,0.448 ± 0.016
19,TGGATACA,0.213 ± 0.13
20,CGAGGTTC,-0.105 ± 0.037
21,AAAATATG,0.114 ± 0.021
22,CTTGTATC,0.141 ± 0.019
23,ATATATGC,0.251 ± 0.052
24,ATCGTAAA,0.159 ± 0.07
25,GAACGGTA,-0.0592 ± 0.0044

row,Sequence,PBM 8-mer E-score
1,GATAATCA,0.291 ± 0.0043
2,ATCATGAA,0.144 ± 0.037
3,CACGGACA,-0.212 ± 0.011
4,TCGCCCCA,0.246 ± 0.013
5,AGTAATAC,-0.0935 ± 0.039
6,CTACACTA,0.111 ± 0.081
7,ATACCGCA,0.013 ± 0.035
8,CCCCGATC,-0.166 ± 0.013
9,AATTTATC,0.105 ± 0.038
10,CATAGCAA,0.199 ± 0.072
11,CCGAAACG,-0.122 ± 0.032
12,ATAATTAG,0.289 ± 0.006
13,CATACTAG,0.243 ± 0.0018
14,CATGCAAG,0.103 ± 0.05
15,GCGATCGC,0.241 ± 0.049
16,ATATCAGC,0.0631 ± 0.073
17,ATATCATG,0.147 ± 0.035
18,CTATAAAA,-0.0627 ± 0.04
19,ACCCCAAC,0.2 ± 0.075
20,AAAATGCA,0.145 ± 0.012
21,CCCAACAA,0.177 ± 0.0058
22,CATTATAC,0.218 ± 0.0061
23,TAGCCCAA,0.0851 ± 0.013
24,CTCGGGTA,-0.193 ± 0.024
25,CTTAATGA,0.0929 ± 0.029

row,Sequence,PBM 8-mer E-score
1,ATTATATC,0.243 ± 0.051
2,ACGTGTGG,0.156 ± 0.026
3,CGACGTGC,0.00092 ± 0.063
4,CACACTAA,0.172 ± 0.041
5,GTAACATA,0.177 ± 0.016
6,ATACATAA,0.0924 ± 0.008
7,CCCGCCAG,-0.131 ± 0.01
8,GCTGTATA,0.25 ± 0.021
9,CACAGAGC,-0.0473 ± 0.035
10,ATAACACA,0.253 ± 0.075
11,ACCGGCAT,-0.121 ± 0.029
12,TATGTCAA,0.224 ± 0.067
13,ACACACTA,0.158 ± 0.0088
14,CACATGAA,0.138 ± 0.035
15,GATCTTCC,-0.219 ± 0.038
16,CCTATTCG,-0.105 ± 0.0044
17,CAAGCTGA,0.0436 ± 0.058
18,AAGTTTCG,0.0139 ± 0.064
19,TTATAAAA,0.272 ± 0.021
20,AGCATGCG,0.275 ± 0.0033
21,ACCTTGAT,0.0217 ± 0.046
22,CACATGTC,0.0937 ± 0.018
23,CTTTCCCA,-0.0651 ± 0.061
24,ATTACTGA,0.103 ± 0.074
25,GAATGTGA,0.00134 ± 0.14

row,Sequence,PBM 8-mer E-score
1,AACATGTG,0.36 ± 0.026
2,CAGCGGGG,-0.157 ± 0.043
3,ATTACAGC,-0.033 ± 0.008
4,GATGGCTA,0.03 ± 0.092
5,GCATCATA,0.169 ± 0.0065
6,AGGAGTTA,0.109 ± 0.0086
7,ACTTTATA,0.192 ± 0.053
8,CCGCCCCG,0.22 ± 0.037
9,CTATTCTA,0.227 ± 0.043
10,AAATGTAG,0.134 ± 0.1
11,ACACCATC,0.0694 ± 0.0049
12,ACGCACGC,0.157 ± 0.12
13,TGTTTTAA,0.0917 ± 0.0018
14,GTATTGAA,0.132 ± 0.089
15,TACAAAAA,0.26 ± 0.052
16,AGGAGGCG,0.0177 ± 0.059
17,ACACGTAT,0.178 ± 0.052
18,AGACGTGA,0.0537 ± 0.03
19,AATCACGC,0.193 ± 0.015
20,ACATAATG,0.193 ± 0.064
21,CTATTTCC,0.26 ± 0.051
22,CGCTCCTA,-0.177 ± 0.024
